The values that follow come from PubChem BioAssay (EPA / NIEHS).

Assay [1] in a line: ATG_TAL_CIS: Attagene CIS-FACTORIAL HepG2 Assay for human TAL Basal Promoter (AID 2282966).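 Note: background control endpoint measuring basal TAL promoter reporter mRNA not a specific factor.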 As to conditions: HepG2 Attagene cis-factorial TAL promoter reporter; actives raise or lower the signal. In short, it runs like this: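 HepG2 cells were transiently transfected with promoter-driven multiplexed reporter units and dosed for 24 h. Reporter mRNA was measured by RT-PCR with capillary electrophoresis fluorescence; bidirectional fits used DMSO as baseline, serving as a background control.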

Assay [2] is described as follows: ATG_TGFb_CIS: Attagene CIS-FACTORIAL HepG2 Assay for human Transforming Growth Factor (TGF) (AID 2282967). As to conditions: HepG2 Attagene CIS TGFb reporter, mRNA transcription; actives raise or lower the signal. In short, it runs like this:
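Transcript-level reporter readout: HepG2 transfectants, 24 h exposure, RNA to cDNA, reporter-specific PCR, fluorescent primer extension, capillary sizing against ROX standards. Gain- or loss-of-signal relative to DMSO.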

Assay [3] is described as follows: ATG_VDRE_CIS: Attagene CIS-FACTORIAL HepG2 Assay for human Vitamin D Receptor Element (VDRE) (AID 2282968). The note with it: HepG2 VDRE cis-reporter transcription, actives raise or lower the signal. In short, it runs like this:
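Cell-based multiplexed reporter format in human liver HepG2 cells, 24 h post-dose. Fluorescence from capillary electrophoresis of reporter cDNA gives the signal, with DMSO as negative control and baseline.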

For assay [4], the target named is Nuclear receptor subfamily 1 group I member 3 (Homo sapiens) (UniProt Q14994). Kind of assay: ATG_CAR_TRANS: Attagene TRANS-FACTORIAL HepG2 Assay for human Constitutive Androstane Receptor (CAR) (AID 2282969; active = hit-call score of the fitted dose curve at least 0.9, where 1 is the maximum;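 note: activators raise reporter mRNA above DMSO so AC50 marks induction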). The note with it: HepG2 Attagene TRANS-FACTORIAL CAR reporter. In short, it runs like this:
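HepG2 cells transiently transfected with GAL4-UAS reporter units; TRANS format reads activity of exogenous chimeric NR-Gal4 protein. After 24 h dosing, reporter mRNA quantified by RT-PCR, 6-FAM labelling and capillary electrophoresis; gain of signal fitted against DMSO.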

Assay [5] addresses X-box-binding protein 1 (Homo sapiens) (UniProt P17861). Briefly: ATG_Xbp1_CIS: Attagene CIS-FACTORIAL HepG2 Assay for human X-box Binding Protein 1 (XBP1) (AID 2282972). As to conditions: HepG2 XBP1 cis-element reporter, Attagene multiplex; actives raise or lower the signal. An outline of the steps:
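Fluorescence-labelled cDNA fragments from reporter transcripts, separated by capillary electrophoresis, give the signal. Source: HepG2 cells transfected with promoter-driven reporter units, harvested 24 h post-dose. DMSO served as reference for bidirectional curve fitting.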

Assay [6] is described as follows: ATG_M_19_TRANS: Attagene TRANS-FACTORIAL HepG2 Assay for M19 Transcription Factor (Internal Marker) (AID 2282974; active = hit-call score of the fitted dose curve at least 0.9, where 1 is the maximum). As to conditions: HepG2 Attagene TRANS-FACTORIAL M19 internal marker reporter. In short, it runs like this: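 24 h chemical exposure of transiently transfected HepG2 (MRTU library). RNA → oligo(dT) RT → PCR → 6-FAM labelling → HpaI cut → CE fluorescence. Positive-direction fit vs DMSO baseline; background internal-marker readout.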

In assay [7] the target is Bile acid receptor (Homo sapiens) (UniProt Q96RI1). Briefly: ATG_FXR_TRANS: Attagene TRANS-FACTORIAL HepG2 Assay for Farnesoid X Receptor (FXR) (AID 2282979; active = hit-call score of the fitted dose curve at least 0.9, where 1 is the maximum;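 note: hits raise reporter mRNA above DMSO so AC50 marks FXR activation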). The note with it: HepG2 Attagene TRANS FXR-GAL4 reporter transcription. In short, it runs like this:
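HepG2 cells transiently transfected with reporter constructs in which a chimeric FXR-GAL4 protein drives a GAL4-UAS reporter; 24 h compound exposure. Reporter mRNA measured by RT-PCR, FAM labelling, HpaI digestion and capillary electrophoresis; gain-of-signal versus DMSO.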

In assay [8] the target is Oxysterols receptor LXR-beta (Homo sapiens) (UniProt P55055). Kind of assay: ATG_LXRb_TRANS: Attagene TRANS-FACTORIAL HepG2 Assay for human Liver X Receptor beta (LXRb) (AID 2282981; active = hit-call score of the fitted dose curve at least 0.9, where 1 is the maximum). The note with it: HepG2 Attagene TRANS GAL4-LXRb reporter, mRNA. An outline of the steps: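 Gain-of-signal mRNA reporter endpoint, DMSO as negative control. Transiently transfected HepG2 cells carrying the NR-Gal4 chimera and GAL4-UAS reporter units were treated 24 h; transcripts quantified by RT-PCR and capillary electrophoresis fluorescence.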

In assay [9] the target is Transcriptional activator Myb (Homo sapiens) (UniProt P10242). Briefly: ATG_Myb_CIS: Attagene CIS-FACTORIAL HepG2 Assay for human Myeloblastosis (Myb) Proto-Oncogene Transcription Factor (AID 2282986). As to conditions: HepG2 Attagene CIS-FACTORIAL Myb reporter transcription; actives raise or lower the signal. An outline of the steps: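 HepG2, transient MRTU transfection (cis-element promoters, endogenous TF activity), 24 h compound exposure. Readout: reporter mRNA via RT-PCR, 6-FAM labeling, HpaI digest, capillary electrophoresis. Gain/loss fit vs DMSO.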

Assay [10] has as its target Nuclear respiratory factor 1 (Homo sapiens) (UniProt Q16656). Kind of assay: ATG_NRF1_CIS: Attagene CIS-FACTORIAL HepG2 Assay for human Nuclear Respiratory Factor 1 (NRF1) Orphan Gene (AID 2282987). The note with it: HepG2 NRF1 cis-element reporter, Attagene multiplex; actives raise or lower the signal. In short, it runs like this:
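Endogenous NRF1-driven reporter transcription measured in transiently transfected human HepG2 liver cells. Readout: reporter mRNA by RT-PCR and capillary electrophoresis with fluorescence detection, 24 h post-dosing. Gain or loss of signal fitted relative to DMSO baseline.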

Assay [11] in a line: ATG_NFI_CIS: Attagene CIS-FACTORIAL HepG2 Assay for human Nuclear Factor I (NFI) (AID 2282989). The note with it: HepG2 cis-regulatory reporter, NFI response element transcription; actives raise or lower the signal. An outline of the steps:
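After transient transfection of HepG2 with cis-promoter reporter constructs and 24 h dosing, RNA is reverse-transcribed, amplified, 6-FAM end-labelled and HpaI-digested before capillary analysis. Bidirectional curve fitting against DMSO.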

Assay [12] can be described thus: ATG_GAL4_TRANS: Attagene TRANS-FACTORIAL HepG2 Assay for GAL4 (Internal Marker) (AID 2282976; active = hit-call score of the fitted dose curve at least 0.9, where 1 is the maximum). As to conditions: HepG2 Attagene TRANS GAL4 internal marker reporter. An outline of the steps:
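HepG2 cells transiently transfected with multiplexed GAL4-UAS reporter constructs were dosed for 24 h. Reporter mRNA was measured by RT-PCR, 6-FAM primer extension, HpaI digestion and capillary electrophoresis, and gain of signal was fitted relative to DMSO.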

In assay [13] the target is Glucocorticoid receptor (Homo sapiens) (UniProt P04150). Briefly: ATG_GR_TRANS: Attagene TRANS-FACTORIAL HepG2 Assay for human Glucocorticoid Receptor (GR) (AID 2282978; active = hit-call score of the fitted dose curve at least 0.9, where 1 is the maximum;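 note: activators score as hits since higher reporter transcript over DMSO is fitted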). The note with it: HepG2 Attagene TRANS GR reporter, mRNA transcription. In short, it runs like this:
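Transient MRTU transfection of HepG2 (GAL4-UAS reporters, exogenous NR-GAL4 chimeras), 24 h dosing. Readout: reporter transcript via RT-PCR + capillary electrophoresis fluorescence. Positive direction vs DMSO baseline.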

The target of assay [14] is Oxysterols receptor LXR-alpha (Homo sapiens) (UniProt Q13133). Briefly: ATG_LXRa_TRANS: Attagene TRANS-FACTORIAL HepG2 Assay for human Liver X Receptor alpha (LXRa) (AID 2282980; active = hit-call score of the fitted dose curve at least 0.9, where 1 is the maximum). The note with it: HepG2 Attagene TRANS reporter, LXRa transactivation. An outline of the steps:
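HepG2 cells were transiently transfected with multiplexed reporter units driven by chimeric LXRa–GAL4 fusion proteins, then dosed for 24 h. Reporter mRNA was quantified by RT-PCR, fluorescent labelling and capillary electrophoresis; gain of signal fitted against DMSO baseline.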

Assay [15] is described as follows: ATG_M_06_TRANS: Attagene TRANS-FACTORIAL HepG2 Assay for M06 Transcription Factor (Internal Marker) (AID 2282983; active = hit-call score of the fitted dose curve at least 0.9, where 1 is the maximum). As to conditions: HepG2 Attagene TRANS M06 internal marker reporter. In short, it runs like this: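 HepG2 cells transiently transfected with multiplexed GAL4-UAS reporter transcription units; after 24 h compound exposure, reporter mRNA measured by RT-PCR, FAM-labelled primer extension, HpaI digestion and capillary electrophoresis. Gain-of-signal fitted versus DMSO baseline; background control readout.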

Assay [16] concerns the target Myc proto-oncogene protein (Homo sapiens) (UniProt P01106). Kind of assay: ATG_Myc_CIS: Attagene CIS-FACTORIAL HepG2 Assay for human Myelocytomatosis (Myc) Proto-Oncogene Transcription Factor (AID 2282990). The note with it: HepG2, Attagene cis-reporter transcription factor activity; actives raise or lower the signal. In short, it runs like this: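 Fluorescence intensity of reporter-specific cDNA fragments, separated by capillary electrophoresis, gives the signal. Transfected HepG2 cells carrying cis-promoter reporter constructs are incubated with compound for 24 h; DMSO serves as baseline.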

Assay [17] has as its target Estrogen-related receptor gamma (Homo sapiens) (UniProt P62508). Kind of assay: ATG_ERRg_TRANS: Attagene TRANS-FACTORIAL HepG2 Assay for human Estrogen-Related Receptor gamma (ERRg) (AID 2282977; active = hit-call score of the fitted dose curve at least 0.9, where 1 is the maximum;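 note: hits increase reporter signal over DMSO so potencies reflect activators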). The note with it: HepG2 Attagene TRANS reporter, ERRg transactivation. An outline of the steps: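 Transient HepG2 transfectants, 24 h compound exposure, GAL4-UAS reporter mRNA by RT-PCR/6-FAM labelling/capillary electrophoresis; positive direction vs DMSO.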

SMILES strings stand for the structures. Results filed as inconclusive are left out. The source made the active and inactive calls. Rule for the calls, unless noted: active = hit-call score of the fitted dose curve at least 0.9, where 1 is the maximum; inactive = score below 0.9.

Chain of Nuclear receptor subfamily 1 group I member 3 (Homo sapiens) (Q14994 whole entry, looked up, the tested form may be a part): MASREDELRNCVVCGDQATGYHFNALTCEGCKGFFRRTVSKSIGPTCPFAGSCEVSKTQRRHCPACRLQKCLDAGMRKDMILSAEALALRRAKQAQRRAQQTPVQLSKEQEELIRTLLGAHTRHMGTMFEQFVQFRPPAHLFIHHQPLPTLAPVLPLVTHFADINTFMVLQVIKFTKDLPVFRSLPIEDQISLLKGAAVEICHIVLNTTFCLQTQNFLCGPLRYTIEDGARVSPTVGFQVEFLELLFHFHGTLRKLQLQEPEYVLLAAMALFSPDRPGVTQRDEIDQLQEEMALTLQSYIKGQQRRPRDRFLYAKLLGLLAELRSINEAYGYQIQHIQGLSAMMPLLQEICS
Chain of Bile acid receptor (Homo sapiens) (Q96RI1 whole entry, looked up, the tested form may be a part): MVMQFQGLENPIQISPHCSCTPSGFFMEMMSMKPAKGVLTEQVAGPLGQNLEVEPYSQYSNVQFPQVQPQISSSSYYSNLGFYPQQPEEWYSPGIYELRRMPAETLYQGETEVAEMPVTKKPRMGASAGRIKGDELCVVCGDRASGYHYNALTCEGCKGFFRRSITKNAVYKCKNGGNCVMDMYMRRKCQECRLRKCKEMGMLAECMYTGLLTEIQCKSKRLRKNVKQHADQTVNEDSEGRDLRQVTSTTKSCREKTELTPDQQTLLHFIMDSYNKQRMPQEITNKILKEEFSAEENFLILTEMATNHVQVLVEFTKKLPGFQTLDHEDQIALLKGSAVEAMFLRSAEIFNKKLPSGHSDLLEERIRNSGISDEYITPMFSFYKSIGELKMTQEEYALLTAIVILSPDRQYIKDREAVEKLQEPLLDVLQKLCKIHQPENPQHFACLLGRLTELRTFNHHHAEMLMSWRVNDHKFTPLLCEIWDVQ
Chain of X-box-binding protein 1 (Homo sapiens) (P17861 whole entry, looked up, the tested form may be a part): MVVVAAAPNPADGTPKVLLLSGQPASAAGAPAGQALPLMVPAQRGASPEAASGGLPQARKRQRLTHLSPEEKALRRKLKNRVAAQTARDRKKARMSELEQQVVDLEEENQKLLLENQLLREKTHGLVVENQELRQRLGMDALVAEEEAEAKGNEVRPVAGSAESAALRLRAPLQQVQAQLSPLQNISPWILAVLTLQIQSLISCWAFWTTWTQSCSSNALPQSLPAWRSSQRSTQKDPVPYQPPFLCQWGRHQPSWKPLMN
Chain of Myc proto-oncogene protein (Homo sapiens) (P01106 whole entry, looked up, the tested form may be a part): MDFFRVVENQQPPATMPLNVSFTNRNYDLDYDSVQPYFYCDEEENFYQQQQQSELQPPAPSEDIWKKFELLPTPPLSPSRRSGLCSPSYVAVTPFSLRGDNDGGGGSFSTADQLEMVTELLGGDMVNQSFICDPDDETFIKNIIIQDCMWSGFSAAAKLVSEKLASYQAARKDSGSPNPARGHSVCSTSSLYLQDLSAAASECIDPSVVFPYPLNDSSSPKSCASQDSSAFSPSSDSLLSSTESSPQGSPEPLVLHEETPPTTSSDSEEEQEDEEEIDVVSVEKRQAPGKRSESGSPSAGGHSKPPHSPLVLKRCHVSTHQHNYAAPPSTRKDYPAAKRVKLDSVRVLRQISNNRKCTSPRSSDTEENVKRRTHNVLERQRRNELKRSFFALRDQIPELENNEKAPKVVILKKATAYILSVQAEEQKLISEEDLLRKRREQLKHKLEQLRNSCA
Chain of Glucocorticoid receptor (Homo sapiens) (P04150 whole entry, looked up, the tested form may be a part): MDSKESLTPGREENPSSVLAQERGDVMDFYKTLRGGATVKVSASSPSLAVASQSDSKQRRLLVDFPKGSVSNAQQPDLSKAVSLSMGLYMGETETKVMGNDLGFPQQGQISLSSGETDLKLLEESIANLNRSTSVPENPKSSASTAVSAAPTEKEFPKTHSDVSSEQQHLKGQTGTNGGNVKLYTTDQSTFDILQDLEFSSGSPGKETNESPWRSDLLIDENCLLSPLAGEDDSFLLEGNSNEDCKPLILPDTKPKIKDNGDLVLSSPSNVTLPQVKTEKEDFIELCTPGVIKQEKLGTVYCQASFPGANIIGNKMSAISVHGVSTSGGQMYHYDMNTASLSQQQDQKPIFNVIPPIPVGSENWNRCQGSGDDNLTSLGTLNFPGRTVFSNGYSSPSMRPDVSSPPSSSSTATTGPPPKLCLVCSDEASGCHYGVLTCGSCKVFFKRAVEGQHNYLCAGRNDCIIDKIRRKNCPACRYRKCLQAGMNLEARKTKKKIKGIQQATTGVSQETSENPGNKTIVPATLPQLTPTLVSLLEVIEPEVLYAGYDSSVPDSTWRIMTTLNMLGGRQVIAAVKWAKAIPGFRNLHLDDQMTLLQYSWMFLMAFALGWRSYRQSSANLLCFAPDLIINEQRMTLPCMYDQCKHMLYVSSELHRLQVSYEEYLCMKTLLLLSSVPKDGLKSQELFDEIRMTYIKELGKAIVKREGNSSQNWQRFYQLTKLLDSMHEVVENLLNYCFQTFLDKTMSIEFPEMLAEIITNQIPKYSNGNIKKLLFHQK
Chain of Oxysterols receptor LXR-beta (Homo sapiens) (P55055 whole entry, looked up, the tested form may be a part): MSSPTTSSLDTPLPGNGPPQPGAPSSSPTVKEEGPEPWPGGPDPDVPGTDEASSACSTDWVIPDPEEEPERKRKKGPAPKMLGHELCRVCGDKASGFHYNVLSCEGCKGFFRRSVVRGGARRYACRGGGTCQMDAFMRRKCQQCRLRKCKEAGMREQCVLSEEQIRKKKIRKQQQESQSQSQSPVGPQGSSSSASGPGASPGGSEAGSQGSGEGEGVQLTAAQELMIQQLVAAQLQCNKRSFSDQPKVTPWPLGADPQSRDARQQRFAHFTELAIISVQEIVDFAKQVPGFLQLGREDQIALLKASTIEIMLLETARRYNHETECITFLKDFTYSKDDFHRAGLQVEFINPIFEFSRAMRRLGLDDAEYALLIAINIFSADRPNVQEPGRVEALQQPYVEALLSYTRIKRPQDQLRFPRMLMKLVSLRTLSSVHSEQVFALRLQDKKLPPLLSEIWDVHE
Chain of Nuclear respiratory factor 1 (Homo sapiens) (Q16656 whole entry, looked up): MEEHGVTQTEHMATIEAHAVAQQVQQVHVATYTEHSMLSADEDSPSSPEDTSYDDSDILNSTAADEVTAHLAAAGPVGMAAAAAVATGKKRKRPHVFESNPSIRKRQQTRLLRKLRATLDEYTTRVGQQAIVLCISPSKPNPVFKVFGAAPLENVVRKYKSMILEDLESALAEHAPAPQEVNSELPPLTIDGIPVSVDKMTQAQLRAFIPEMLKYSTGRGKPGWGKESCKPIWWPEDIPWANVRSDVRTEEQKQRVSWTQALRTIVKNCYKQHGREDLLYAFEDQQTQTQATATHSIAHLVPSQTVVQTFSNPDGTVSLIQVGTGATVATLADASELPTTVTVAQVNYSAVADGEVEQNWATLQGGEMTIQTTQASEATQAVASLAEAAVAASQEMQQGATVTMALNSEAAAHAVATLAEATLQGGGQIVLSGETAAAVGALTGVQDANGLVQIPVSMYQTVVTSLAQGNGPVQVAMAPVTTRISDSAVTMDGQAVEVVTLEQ
Chain of Oxysterols receptor LXR-alpha (Homo sapiens) (Q13133 whole entry, looked up, the tested form may be a part): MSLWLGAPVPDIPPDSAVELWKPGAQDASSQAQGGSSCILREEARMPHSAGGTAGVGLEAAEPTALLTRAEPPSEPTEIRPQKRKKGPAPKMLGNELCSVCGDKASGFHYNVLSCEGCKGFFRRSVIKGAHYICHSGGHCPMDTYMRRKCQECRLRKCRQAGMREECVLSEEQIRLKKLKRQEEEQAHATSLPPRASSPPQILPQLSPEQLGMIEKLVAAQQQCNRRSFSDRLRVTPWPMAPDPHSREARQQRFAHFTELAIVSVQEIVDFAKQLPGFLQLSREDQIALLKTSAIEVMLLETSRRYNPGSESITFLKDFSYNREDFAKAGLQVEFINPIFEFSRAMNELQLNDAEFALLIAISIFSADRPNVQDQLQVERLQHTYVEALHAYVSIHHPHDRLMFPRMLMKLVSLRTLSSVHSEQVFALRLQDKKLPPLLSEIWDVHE
Chain of Transcriptional activator Myb (Homo sapiens) (P10242 whole entry, looked up): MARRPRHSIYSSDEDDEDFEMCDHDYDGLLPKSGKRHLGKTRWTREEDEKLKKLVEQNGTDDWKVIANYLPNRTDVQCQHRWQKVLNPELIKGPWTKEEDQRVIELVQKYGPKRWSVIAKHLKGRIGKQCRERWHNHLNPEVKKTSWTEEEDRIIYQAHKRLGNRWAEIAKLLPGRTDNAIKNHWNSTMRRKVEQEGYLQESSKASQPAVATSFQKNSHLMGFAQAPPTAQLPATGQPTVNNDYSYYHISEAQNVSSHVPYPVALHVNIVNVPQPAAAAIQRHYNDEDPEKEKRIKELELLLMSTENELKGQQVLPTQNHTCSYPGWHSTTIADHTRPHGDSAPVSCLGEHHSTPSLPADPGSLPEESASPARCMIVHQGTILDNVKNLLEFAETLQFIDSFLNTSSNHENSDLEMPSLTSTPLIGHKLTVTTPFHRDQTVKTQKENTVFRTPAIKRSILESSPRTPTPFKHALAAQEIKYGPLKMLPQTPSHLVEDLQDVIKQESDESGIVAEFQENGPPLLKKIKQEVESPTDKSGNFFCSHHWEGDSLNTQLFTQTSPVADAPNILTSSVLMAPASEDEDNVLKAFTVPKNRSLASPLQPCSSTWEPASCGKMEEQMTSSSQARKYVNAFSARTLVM
Chain of Estrogen-related receptor gamma (Homo sapiens) (P62508 whole entry, looked up, the tested form may be a part): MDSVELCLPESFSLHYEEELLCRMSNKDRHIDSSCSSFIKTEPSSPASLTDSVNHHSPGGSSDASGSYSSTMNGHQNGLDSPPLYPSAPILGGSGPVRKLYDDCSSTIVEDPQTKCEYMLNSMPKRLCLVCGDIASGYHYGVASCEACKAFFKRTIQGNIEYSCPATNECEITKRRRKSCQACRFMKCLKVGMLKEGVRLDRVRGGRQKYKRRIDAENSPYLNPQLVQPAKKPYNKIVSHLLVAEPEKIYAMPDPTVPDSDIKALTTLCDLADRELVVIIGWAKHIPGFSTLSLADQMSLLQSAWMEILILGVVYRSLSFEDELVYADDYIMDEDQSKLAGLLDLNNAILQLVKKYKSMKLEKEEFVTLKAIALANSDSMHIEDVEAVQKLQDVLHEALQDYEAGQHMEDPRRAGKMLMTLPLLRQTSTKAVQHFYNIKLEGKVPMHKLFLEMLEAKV

With `Cc1c(-c2cccnc2)c2ccccc2n1CCCCC(=O)O`, the result in assay [1], in assay [2], in assay [3], in assay [4], in assay [5] and in [6] was inactive. In addition, the outcome in assay [7], in assay [8], in [9], in assay [10] and in assay [11] was inactive.

Consider `CN(C)c1ccc(N=NS(=O)(=O)O)cc1`, for which the outcome in [1], in assay [2], in assay [3], in assay [4], in assay [5] and in [12] was inactive. For the same compound, the call in assay [13], in [14], in [8], in assay [15], in [10] and in assay [11] was inactive.

On to `C1=CCCC=CCCC=CCC1`, for which the compound was called inactive in assay [1], in assay [2], in [3], in [4], in [5] and in assay [13]. In addition, the result in assay [7], in assay [15], in [10], in assay [11] and in [16] was inactive.

Regarding `Cc1ccc(O)cc1`, the compound was classed as inactive in [1], in assay [2], in assay [3], in [4], in [5] and in assay [13]. The compound was called inactive in assay [15], in assay [10], in assay [11] and in assay [16].

Consider `COc1cccc(-c2ccc(/C=C\CN3CCCCCC3)cc2Cl)c1`, for which the compound was classed as inactive in assay [1], in assay [2], in assay [4], in assay [5], in [6] and in [17]. Besides, the result in assay [13], in assay [7], in assay [14], in [8], in [15] and in assay [9] was inactive. The compound was classed as inactive in [10], in [11] and in [16]. Moreover, the concentration at half-maximal activity (AC50) (in general, the concentration at which the activity in the assay is half-maximal) in [3] was 6.94 µM (active).
